The record followed here is PubChem BioAssay (NCATS).

Common to all, as to assay: qHTS profiling for inhibitors of Plasmodium falciparum proliferation (AID 504749); note: nearly all actives have a fitted effect of over 60% in size
Holding throughout (conditions): P. falciparum in erythrocytes, SYBR Green DNA, 72 h; series mostly up to 28.7 µM
In general terms: qHTS replaces the single test concentration by a dilution series.

The subject of one assay is CP247. An outline of the steps: (§1)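 Each compound contacts P. falciparum-infected red blood cells for 72 h at 37 C; lysis buffer (Tris, EDTA, saponin, Triton X, SYBR Green I) is added and fluorescence measured next morning; values normalized to controls.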
The next assay deals with CP250. An outline of the steps:
as §1

The test system of the next assay is CP252. An outline of the steps:
as §1

The next assay has as its system CP256. An outline of the steps: as §1
Another assay relates to CP260. An outline of the steps: as §1
For another assay, the system named is CP262. An outline of the steps: as §1
For a further assay, the system named is CP265. An outline of the steps: as §1
In another assay the test system is CP266. An outline of the steps:
as §1

A further assay relates to CP268. An outline of the steps:
as §1

In another assay the test system is CP269. An outline of the steps:
as §1

The subject of a further assay is CP286. An outline of the steps: as §1
For another assay, the system named is CP291. An outline of the steps: as §1
Another assay relates to CP297. An outline of the steps:
as §1

The subject of the next assay is CP305. An outline of the steps:
as §1

For the next assay, the system named is CP315. An outline of the steps:
as §1

The next assay has as its system CP325. An outline of the steps:
as §1

A further assay relates to CP329. An outline of the steps:
as §1

The test system of another assay is CP335. An outline of the steps:
as §1

For a further assay, the system named is DFO2036. An outline of the steps:
as §1

In a further assay the test system is DIV14. An outline of the steps: as §1

The structures appear in SMILES notation. Inconclusive results are not listed. The source made the active and inactive calls. Calls come from the whole dose curve; as a rule, active = well fitted inhibition curve with a large enough effect; inconclusive = small, poorly fitted or top-dose-only effect; inactive = flat fitted curve, though single readings scatter. Peptide text beside a SMILES is read from it.
Potency is the fitted concentration of half-maximal effect.

With `COc1cc(OC)c(C(=O)CCCN2CCCC2)c(OC)c1`, the Potency entry in the assay on CP247, with CP250, with CP252, in the assay with CP256, with CP260 and with CP262 was “inactive” each time. In addition, the Potency result with CP265, in the assay on CP266, in the assay on CP268, in the assay on CP269, in the assay with CP286 and in the assay with CP291 was “inactive” throughout. Moreover, the Potency entry in the assay with CP297, with CP305, with CP315, in the assay with CP325, with CP329 and in the assay on CP335 was “inactive” each time. Besides, the Potency result in the assay with DFO2036 and in the assay on DIV14 was “inactive” each time.

Take `CCCCc1ccc2nc(NC(=O)OC)[nH]c2c1`: the Potency entry with CP247, in the assay with CP250, in the assay on CP252, in the assay on CP256, in the assay with CP260 and with CP262 was “inactive” throughout. For the same molecule, the Potency entry with CP265, in the assay with CP266, in the assay on CP268, in the assay on CP269, with CP286 and in the assay on CP291 was “inactive” throughout. Moreover, the Potency entry in the assay with CP297, with CP305, in the assay on CP315, with CP325, in the assay with CP329 and in the assay on CP335 was “inactive” in each case. Besides, the Potency entry in the assay on DFO2036 and in the assay with DIV14 was “inactive” each time.

Regarding `Cc1ccc(C)c(OCCCC(C)(C)C(=O)O)c1`, the Potency result in the assay with CP247, in the assay with CP250, with CP252, in the assay on CP256, in the assay on CP260 and in the assay on CP262 was “inactive” each time. Also, the Potency result in the assay with CP265, in the assay with CP266, with CP268, in the assay on CP269, with CP286 and in the assay with CP291 was “inactive” each time. The Potency result with CP297, with CP305, with CP315, in the assay with CP325, with CP329 and with CP335 was “inactive” each time. Besides, the Potency result with DFO2036 and with DIV14 was “inactive” throughout.

As to `CC(C)(S)[C@@H](N)C(=O)O`, the Potency entry in the assay on CP247, in the assay with CP250, in the assay with CP252, in the assay on CP256, in the assay with CP260 and with CP262 was “inactive” each time. The Potency result with CP265, in the assay with CP266, with CP268, in the assay on CP269, with CP286 and with CP291 was “inactive” in each case. The Potency entry in the assay with CP297, with CP305, in the assay on CP315, in the assay with CP325, with CP329 and in the assay with CP335 was “inactive” each time. In addition, the Potency entry in the assay with DFO2036 and with DIV14 was “inactive” in each case.

Turning to `COC(=O)[C@H](Cc1ccccc1)NC(=O)[C@@H](N)CC(=O)O` (H-Asp-Phe-OMe), the Potency result in the assay with CP247, in the assay with CP250, with CP252, in the assay with CP256, in the assay on CP260 and in the assay with CP262 was “inactive” each time. Besides, the Potency result with CP265, in the assay with CP266, in the assay with CP268, with CP269, in the assay on CP286 and in the assay on CP291 was “inactive” throughout. The Potency result in the assay on CP297, with CP305, in the assay with CP315, in the assay on CP325, with CP329 and in the assay with CP335 was “inactive” throughout. Moreover, the Potency entry in the assay with DFO2036 and in the assay with DIV14 was “inactive” throughout.

Turning to `CN1C(C(=O)Nc2ccccn2)=C(O)c2sccc2S1(=O)=O`, the Potency result in the assay with CP247, in the assay on CP250, in the assay with CP252, with CP256, in the assay on CP260 and in the assay on CP262 was “inactive” each time. Moreover, the Potency result with CP265, in the assay with CP266, in the assay on CP268, in the assay on CP269, with CP286 and in the assay on CP291 was “inactive” throughout. Besides, the Potency entry in the assay with CP297, in the assay with CP305, in the assay on CP315, in the assay on CP325, in the assay on CP329 and with CP335 was “inactive” in each case. The Potency entry with DFO2036 and in the assay with DIV14 was “inactive” in each case.

Consider `O=C(O)c1cc(=O)c2c(OCC(O)COc3cccc4oc(C(=O)O)cc(=O)c34)cccc2o1`, for which the Potency result with CP247, in the assay on CP250, with CP252, with CP256, in the assay on CP260 and in the assay with CP262 was “inactive” in each case. Further, the Potency result with CP265, in the assay with CP266, in the assay with CP268, in the assay with CP269, in the assay on CP286 and with CP291 was “inactive” each time. The Potency entry in the assay on CP297, in the assay on CP305, in the assay with CP315, in the assay on CP325, in the assay on CP329 and in the assay on CP335 was “inactive” throughout. For the same molecule, the Potency entry in the assay with DFO2036 and in the assay on DIV14 was “inactive” throughout.

Turning to `CCCCN(CCCC)CCC(O)c1cc2c(Cl)cc(Cl)cc2c2cc(C(F)(F)F)ccc12` (stereo not drawn), the Potency is 17.8 nM (active) with CP247; 31.6 nM (active) in the assay with CP250; 15.8 nM (active) in the assay with CP252; 141 nM (active) in the assay with CP256; 6.3 nM (active) in the assay with CP260; 18.1 nM (active) in the assay with CP262. Further, the Potency in the assay with CP265 is 31.6 nM (active); in the assay on CP266 it was 90.7 nM (active); in the assay with CP268 it was 51 nM (active); in the assay on CP269, 16.1 nM (active); in the assay on CP286, 8.9 nM (active); in the assay on CP291, 28.7 nM (active). The Potency is 18.1 nM (active) with CP297; 36.1 nM (active) in the assay with CP305; 51 nM (active) in the assay with CP315; 28.7 nM (active) in the assay on CP325; 51 nM (active) with CP329; 8.1 nM (active) in the assay on CP335. Also, the Potency in the assay on DFO2036 is 8.9 nM (active).

As to `CC(C)[C@H](N)C(=O)OCCOCn1cnc2c(=O)[nH]c(N)nc21`, the Potency entry in the assay on CP247, with CP250, in the assay on CP252, with CP256, in the assay with CP260 and in the assay on CP262 was “inactive” each time. The Potency entry with CP265, in the assay with CP266, in the assay with CP268, with CP269, in the assay on CP286 and in the assay with CP291 was “inactive” in each case. The Potency entry with CP297, with CP305, in the assay on CP315, with CP325, in the assay with CP329 and with CP335 was “inactive” in each case. Besides, the Potency result in the assay with DFO2036 and in the assay on DIV14 was “inactive” in each case.

`CS(=O)(=O)OCCCCOS(C)(=O)=O`: the Potency entry in the assay on CP247, in the assay with CP250, with CP252, in the assay on CP256, in the assay with CP260 and in the assay on CP262 was “inactive” in each case. Moreover, the Potency entry with CP265, in the assay with CP266, in the assay with CP268, with CP269, with CP286 and in the assay with CP291 was “inactive” each time. In addition, the Potency entry in the assay with CP297, in the assay with CP305, in the assay on CP315, with CP325, with CP329 and with CP335 was “inactive” throughout. In addition, the Potency entry in the assay on DFO2036 and in the assay on DIV14 was “inactive” each time.

As for `CC(S)C(=O)NCC(=O)O` (stereo not drawn), the Potency entry with CP247, with CP250, in the assay on CP252, in the assay with CP256, in the assay on CP260 and with CP262 was “inactive” each time. In addition, the Potency entry in the assay on CP265, with CP266, with CP268, in the assay with CP269, in the assay with CP286 and in the assay on CP291 was “inactive” in each case. In addition, the Potency entry with CP297, in the assay on CP305, with CP315, in the assay with CP325, in the assay on CP329 and in the assay with CP335 was “inactive” in each case. Also, the Potency entry in the assay with DFO2036 and with DIV14 was “inactive” in each case.

For the molecule `Nc1ccc(S(N)(=O)=O)cc1`, the Potency result with CP247, with CP250, with CP252, in the assay with CP256, in the assay with CP260 and with CP262 was “inactive” throughout. Also, the Potency result in the assay with CP265, in the assay with CP266, in the assay with CP268, in the assay with CP269, in the assay on CP286 and with CP291 was “inactive” throughout. Further, the Potency entry in the assay on CP297, with CP305, with CP315, in the assay on CP325, in the assay with CP329 and in the assay on CP335 was “inactive” in each case. Moreover, the Potency result in the assay on DFO2036 and with DIV14 was “inactive” each time.

Consider `Cc1c(OCC(F)(F)F)ccnc1CS(=O)c1nc2ccccc2[nH]1` (stereo not drawn), for which the Potency result in the assay on CP247, in the assay on CP250, with CP252, in the assay on CP256, with CP260 and with CP262 was “inactive” each time. Moreover, the Potency result in the assay with CP265, with CP266, in the assay on CP268, in the assay on CP269, in the assay on CP286 and in the assay on CP291 was “inactive” each time. The Potency entry with CP297, in the assay on CP305, in the assay on CP315, in the assay on CP325, in the assay on CP329 and in the assay with CP335 was “inactive” throughout. The Potency result in the assay with DFO2036 was “inactive”.
